Source: PubChem BioAssay (NCI)
Where “and” joins values, the source holds several entries; their conditions need not be identical. Equal entries are not always repeated. The panel holds about 79,000 compounds, 15% with a hit somewhere; the sample as a whole holds those more often. More than one record can exist for a structure, and the calls need not agree. Calls of active or inactive are those of the source. Cut-off read from the data, not from the text of the source: active = growth inhibition above about 70%; inactive = the rest.

Assay: NCI Yeast Anticancer Drug Screen. Data for the mec2-1 strain (AID 157)
Settings: S. cerevisiae mec2-1 strain, at 50.0 µM, stronger effect = higher value
How it was run: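 Using mec2-1 yeast: add compound, measure growth, express inhibition versus vehicle-treated cultures.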

Compound	growth inhibition
O=c1[nH]cnc2[nH]cc(CN3CCCCC3)c12	13.2% (inactive)
NCCBr	-7.65% (inactive) and -21.2% (inactive)
CSc1ncc(COP(=S)(OCc2cnc(SC)nc2N)OCc2cnc(SC)nc2N)c(N)n1	-5.35% (inactive)
O=[N+]([O-])c1ccc(O)c(Cl)c1	78.9% (active)
CCN(CC)CC(=O)c1ccc2c(ccc3ccccc32)c1	99.5% (active)
Cc1ccc([C@H]2N[C@@H]2c2ccccn2)cc1	7% (inactive)
CCC1(C2=CCCCC2)C(=O)NC(=S)NC1=O	-3.9% (inactive) and 5.6% (inactive)
Cn1cnc(C(=N)[Se])c1N	71% (active)
CCOC(=O)NC(=S)[S][Sb]([S]C(=S)NC(=O)OCC)[S]c1nc2ccc(N=Nc3ccc(NS(=O)(=O)c4ccc(NC(=O)C(N5CC5)(N5CC5)N5CC5)cc4)cc3)cc2s1	99.6% (active)
COc1ccccc1/C=C(/C)[N+](=O)[O-]	99.8% (active)
O=c1oc2ccccc2c(O)c1C(c1ccc(OCc2ccccc2)cc1)c1c(O)c2ccccc2oc1=O	86.3% (active)
COc1cc(N(CCCl)CCCl)ccc1C=Nc1cccc(Cl)c1	62.6% (inactive)
O=[N+]([O-])c1cc2c([N+](=O)[O-])cccc2o1	99.7% (active)
ClCCN(CCCl)c1ccc(C2N(Cc3ccc(N(CCCl)CCCl)cc3Cl)CCCN2Cc2ccc(N(CCCl)CCCl)cc2Cl)cc1	98.8% (active)
CCN(Cc1ccccc1)CC(O)c1ccc(Cl)c(Cl)c1 (stereo not drawn)	-12.7% (inactive)
FC1(F)C(Cl)=[C]([Hg][C]2=C(Cl)C(F)(F)C(F)(F)C(F)(F)C2(F)F)C(F)(F)C(F)(F)C1(F)F	51.1% (inactive)
CCn1c(O)c(C(=O)NC(C)c2ccc([N+](=O)[O-])cc2)c(=O)n(CC)c1=S (stereo not drawn)	91.4% (active)
CC(=O)[O][Hg][c]1ccccc1N	93.8% (active)
CCC[CH2][Sn]1([CH2]CCC)[O]Cc2nc(C)ccc2[O]1	81.8% (active)
CCCCCCCCCCCCC(=O)[O][Hg][c]1ccccc1	99.5% (active)

Compound	growth inhibition
CN(C)CC1CC2C3CC=C4CC(O)CCC4(C)C3CCC2(C)C1=O (stereo not drawn)	37.4% (inactive)
CC(=O)O.CC(=O)[O-].CC(=O)[O-].[Co+3].[NH-]CC[NH-].[NH-]CC[NH-]	10.3% (inactive)
Nc1nc(CCl)cs1	-24.7% (inactive) and -9.55% (inactive)
CC1=CCC2(C)C3CCC4(C)C(O)CCC4C3CCC2(C)C1 (stereo not drawn)	11.9% (inactive)
CC1CCC2(NC1)OC1CC3C4CC=C5CC(O)CCC5(C)C4CCC3(C)C1C2C (stereo not drawn)	93% (active) and 99.3% (active)
CCN1CCC(O)(c2ccc(Cl)c(Cl)c2)C(C(=O)c2ccc(Cl)c(Cl)c2)C1 (stereo not drawn)	99.6% (active)
O=C(c1ccccc1)c1c(CC(O)c2ccccn2)n(C(=O)c2ccccc2)c2ccccc12 (stereo not drawn)	46.7% (inactive)
CC(O[Si](c1ccccc1)(c1ccccc1)C(C)(C)C)[C@H](NC(=O)OC(C)(C)C)C(=O)O (stereo partly drawn)	86.3% (active)
CC(C)=CC1CC(C)C2(CCC3(C)CC4C(C(=O)CC4(C)O)/C(C=O)=C\CC32)O1 (stereo not drawn)	94.6% (active)
CC(=O)O[C@H]1C[C@@H]2OC3C=C(C)CCC3(C)[C@@]1(C)[C@@]21CO1 (stereo partly drawn)	94.3% (active) and 1.7% (inactive)
O=C1NC(=O)C([N+](=O)[O-])C(=O)N1	30.1% (inactive)
N#C[S-].[Nd+3].c1ccc(-c2ccccn2)nc1.c1ccc(-c2ccccn2)nc1.c1ccc(-c2ccccn2)nc1	94.1% (active)
CC(=O)Nc1ccccc1[As](O[As](c1ccccc1)c1ccccc1NC(C)=O)c1ccccc1 (stereo not drawn)	99.6% (active)
Oc1cccc[c]1[Hg][Cl]	99.7% (active)
Nc1nc(N)c(-c2ccc(Cl)c(Cl)c2)c(CCc2ccc(CNC(=O)Nc3ccc(S(=O)(=O)F)cc3)cc2)n1	34% (inactive)
C1CC[N-]CC1.CC(=N\O)/C(C)=N/O.CC(=N\O)/C(C)=N/O.OC1[CH-]CCCC1.[Co+2]	-1.95% (inactive)
CC(=O)OC1C2(CC3N4C(=O)C5(CO)SSC4(CC31O)C(=O)N5C)OC(C)C(C)(C)C2=O (stereo not drawn)	93.2% (active)
C[C@H]1C/C=C/[C@H]2[C@@H]3O[C@]3(C)[C@@H](C)[C@H]3[C@H](Cc4ccccc4)NC(=O)[C@]32OC(=O)O/C=C/[C@@](C)(O)C1=O	91.3% (active)
C1CC[N-]CC1.[Cl][Au]([Cl])[Cl]	65.5% (inactive)

Assay: NCI Yeast Anticancer Drug Screen. Data for the sgs1 mgt1 strain (AID 161);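 note: 0% = growth of cultures given vehicle only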
Settings: S. cerevisiae sgs1 mgt1 strain, at 5.0 µM (retest, dose inferred, filed as 0.5), stronger effect = higher value
How it was run: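 Yeast cells carrying a defined DNA-repair defect were exposed to test compounds. Growth inhibition was measured relative to vehicle-treated controls.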

Compound	growth inhibition
O=c1[nH]cnc2[nH]cc(CN3CCCCC3)c12	-1% (inactive)
NCCBr	-3% (inactive)
CSc1ncc(COP(=S)(OCc2cnc(SC)nc2N)OCc2cnc(SC)nc2N)c(N)n1	1% (inactive)
O=[N+]([O-])c1ccc(O)c(Cl)c1	-4% (inactive)
CCN(CC)CC(=O)c1ccc2c(ccc3ccccc32)c1	6% (inactive)
Cc1ccc([C@H]2N[C@@H]2c2ccccn2)cc1	-5% (inactive)
CCC1(C2=CCCCC2)C(=O)NC(=S)NC1=O	22% (inactive)
Cn1cnc(C(=N)[Se])c1N	27% (inactive)
CCOC(=O)NC(=S)[S][Sb]([S]C(=S)NC(=O)OCC)[S]c1nc2ccc(N=Nc3ccc(NS(=O)(=O)c4ccc(NC(=O)C(N5CC5)(N5CC5)N5CC5)cc4)cc3)cc2s1	46% (inactive)
COc1ccccc1/C=C(/C)[N+](=O)[O-]	34% (inactive) and 55% (inactive)
O=c1oc2ccccc2c(O)c1C(c1ccc(OCc2ccccc2)cc1)c1c(O)c2ccccc2oc1=O	-33% (inactive)
COc1cc(N(CCCl)CCCl)ccc1C=Nc1cccc(Cl)c1	1% (inactive)
O=[N+]([O-])c1cc2c([N+](=O)[O-])cccc2o1	19% (inactive)
ClCCN(CCCl)c1ccc(C2N(Cc3ccc(N(CCCl)CCCl)cc3Cl)CCCN2Cc2ccc(N(CCCl)CCCl)cc2Cl)cc1	-1% (inactive)
CCN(Cc1ccccc1)CC(O)c1ccc(Cl)c(Cl)c1 (stereo not drawn)	-2% (inactive)
FC1(F)C(Cl)=[C]([Hg][C]2=C(Cl)C(F)(F)C(F)(F)C(F)(F)C2(F)F)C(F)(F)C(F)(F)C1(F)F	58% (inactive)
CCn1c(O)c(C(=O)NC(C)c2ccc([N+](=O)[O-])cc2)c(=O)n(CC)c1=S (stereo not drawn)	24% (inactive)
CC(=O)[O][Hg][c]1ccccc1N	99% (active)
CCC[CH2][Sn]1([CH2]CCC)[O]Cc2nc(C)ccc2[O]1	40% (inactive)
CCCCCCCCCCCCC(=O)[O][Hg][c]1ccccc1	100% (active)

Compound	growth inhibition
CN(C)CC1CC2C3CC=C4CC(O)CCC4(C)C3CCC2(C)C1=O (stereo not drawn)	-5% (inactive)
CC(=O)O.CC(=O)[O-].CC(=O)[O-].[Co+3].[NH-]CC[NH-].[NH-]CC[NH-]	2% (inactive)
Nc1nc(CCl)cs1	1% (inactive)
CC1=CCC2(C)C3CCC4(C)C(O)CCC4C3CCC2(C)C1 (stereo not drawn)	-6% (inactive)
CC1CCC2(NC1)OC1CC3C4CC=C5CC(O)CCC5(C)C4CCC3(C)C1C2C (stereo not drawn)	92% (active) and -3% (inactive)
CCN1CCC(O)(c2ccc(Cl)c(Cl)c2)C(C(=O)c2ccc(Cl)c(Cl)c2)C1 (stereo not drawn)	78% (active)
O=C(c1ccccc1)c1c(CC(O)c2ccccn2)n(C(=O)c2ccccc2)c2ccccc12 (stereo not drawn)	5% (inactive)
CC(O[Si](c1ccccc1)(c1ccccc1)C(C)(C)C)[C@H](NC(=O)OC(C)(C)C)C(=O)O (stereo partly drawn)	13% (inactive)
CC(C)=CC1CC(C)C2(CCC3(C)CC4C(C(=O)CC4(C)O)/C(C=O)=C\CC32)O1 (stereo not drawn)	99% (active)
CC(=O)O[C@H]1C[C@@H]2OC3C=C(C)CCC3(C)[C@@]1(C)[C@@]21CO1 (stereo partly drawn)	99% (active)
O=C1NC(=O)C([N+](=O)[O-])C(=O)N1	9% (inactive)
N#C[S-].[Nd+3].c1ccc(-c2ccccn2)nc1.c1ccc(-c2ccccn2)nc1.c1ccc(-c2ccccn2)nc1	44% (inactive)
CC(=O)Nc1ccccc1[As](O[As](c1ccccc1)c1ccccc1NC(C)=O)c1ccccc1 (stereo not drawn)	66% (inactive)
Oc1cccc[c]1[Hg][Cl]	99% (active)
Nc1nc(N)c(-c2ccc(Cl)c(Cl)c2)c(CCc2ccc(CNC(=O)Nc3ccc(S(=O)(=O)F)cc3)cc2)n1	-4% (inactive)
C1CC[N-]CC1.CC(=N\O)/C(C)=N/O.CC(=N\O)/C(C)=N/O.OC1[CH-]CCCC1.[Co+2]	28% (inactive)
CC(=O)OC1C2(CC3N4C(=O)C5(CO)SSC4(CC31O)C(=O)N5C)OC(C)C(C)(C)C2=O (stereo not drawn)	68% (inactive)
C[C@H]1C/C=C/[C@H]2[C@@H]3O[C@]3(C)[C@@H](C)[C@H]3[C@H](Cc4ccccc4)NC(=O)[C@]32OC(=O)O/C=C/[C@@](C)(O)C1=O	19% (inactive)
C1CC[N-]CC1.[Cl][Au]([Cl])[Cl]	26% (inactive)
